Measured values from ChEMBL document CHEMBL4513136, “CO-ADD screening of CSIC (Spain) compounds”.
Entries with a potency or affinity are not part of this list.

Key:
Staphylococcus aureus = conditions: Concentration 32 ug.mL-1; ASSAY_TEST Inhibition of Bacterial Growth; detection method Absorption (OD600); MEDIA CAMHB; plate type 384well; NBS; CORNING #3640; time 18 hr
Escherichia coli = conditions: Concentration 32 ug.mL-1; ASSAY_TEST Inhibition of Bacterial Growth; detection method Absorption (OD600); MEDIA CAMHB; plate type 384well; NBS; CORNING #3640; time 18 hr

SMILES | Inhibition (Staphylococcus aureus) [%] | Inhibition (Escherichia coli) [%]
COc1ccc(OC)c(C(=O)/C=C/c2ccccc2O)c1 | 11.52 | -22.92
O=C(Cc1cc(O)ccc1O)Nc1cc(O)ccc1O | 22.67 | -14.95
COC(=O)C1(Cc2ccc(OCc3c(Cl)cccc3Cl)cc2)C(C)C(=O)N1Cc1ccc(OC)cc1 (configuration not stated) | 19.17 | -12.56
O=C(/C=C/c1ccccc1O)c1cc(O)c(O)cc1O | 26.82 | -8.37
COc1ccc(NC(=O)Cc2cc(OC)ccc2OC)cc1 | 31.14 | -11.77
COc1ccc(CN2C(=O)C(C)C2(Cc2cn(C(=O)OC(C)(C)C)c3ccccc23)C(=O)OC(C)(C)C)cc1 (configuration not stated) | 27.02 | -6.98
COc1ccc(OC)c(CC(=O)Nc2ccc(OC)cc2OC)c1 | 26.56 | -12.34
O=C(CCc1ccc(O)cc1O)c1cc(O)ccc1O | 23.73 | -20.02
CC1C(=O)N(Cc2ccc(OCCN3CCOCC3)cc2)C1(Cc1ccccc1)C(=O)O (configuration not stated) | 11.78 | -10.5
COc1ccccc1/C=C/C(=O)c1cc(OC)c(OC)cc1OC | 26.72 | -13.16
COc1ccc(OC)c(C(=O)/C=C/c2ccc(O)cc2)c1 | 10.84 | -21.08
O=C(OCc1ccccc1)N1C(=O)C(c2ccccc2NC(=O)C(F)(F)F)=C(O)C1Cc1ccccc1 (configuration not stated) | 36.54 | -6.54
COc1ccc(OC)c(NC(=O)Nc2ccc(OC)cc2OC)c1 | 5.98 | -17.47
O=C(Nc1ccc(O)cc1O)Nc1cc(O)ccc1O | 10.74 | -13.5
O=C(/C=C/c1c[nH]c2ccc(O)cc12)c1cc(O)ccc1O | 20.75 | -12.64
COC(=O)c1c(C(Cc2ccccc2)NC(=O)OCc2ccccc2)[nH]c2ccccc12 (configuration not stated) | 22.9 | -13.62
COc1ccc(OC)c(C(=O)CCc2ccccc2O)c1 | 15.3 | -20.89
Oc1ccc(-n2cc(-c3cc(O)ccc3O)nn2)cc1 | 19.08 | -16.85
O=C(Cc1cc(O)ccc1O)Nc1ccc(O)cc1O | 17.97 | -13.2
Oc1ccc(O)c(-c2cn(-c3ccc(O)c(O)c3)nn2)c1 | 34.68 | -12.66
COc1ccc(OC)c(-c2cn(-c3ccc(OC)c(OC)c3)nn2)c1 | -11.96 | -27.73
COc1ccc(OC)c(C(=O)/C=C/c2c[nH]c3ccc(OC)cc23)c1 | 20.69 | -14.33
COc1ccc(OC)c(C(=O)CCc2ccc(O)cc2)c1 | 16.63 | -22.53
O=C(Cc1cc(O)ccc1O)Nc1ccc(O)cc1 | 29.77 | -10.96
COc1ccc(OC)c(CC(=O)Nc2cc(OC)ccc2OC)c1 | 27.17 | -12.93
COc1ccc(C(=O)/C=C/c2ccc(OC)cc2OC)cc1 | 6.51 | -22.4
